Source: PubChem BioAssay AID652048 (National Center for Advancing Translational Sciences (NCATS), 2013)
Screen size: about 410,000 compounds; about 2,400 (0.59%) were called active. The sample holds actives, similar compounds and a random draw of the others, so the mix is not that of the screen. Unmarked numbers belong to inactive results. Rule as the data show it: active = max activation above about 30%; inactive = the rest.
Also: 0% is about no effect.

These compounds were tested against D(3) dopamine receptor (Homo sapiens) (UniProt P35462) (assay: qHTS of D3 Dopamine Receptor Agonist: qHTS). Conditions: D3R DiscoveRx beta-arrestin cells, luminescence, 90 min; stronger effect = higher value.
D(3) dopamine receptor (Homo sapiens), sequence (P35462 whole entry, looked up): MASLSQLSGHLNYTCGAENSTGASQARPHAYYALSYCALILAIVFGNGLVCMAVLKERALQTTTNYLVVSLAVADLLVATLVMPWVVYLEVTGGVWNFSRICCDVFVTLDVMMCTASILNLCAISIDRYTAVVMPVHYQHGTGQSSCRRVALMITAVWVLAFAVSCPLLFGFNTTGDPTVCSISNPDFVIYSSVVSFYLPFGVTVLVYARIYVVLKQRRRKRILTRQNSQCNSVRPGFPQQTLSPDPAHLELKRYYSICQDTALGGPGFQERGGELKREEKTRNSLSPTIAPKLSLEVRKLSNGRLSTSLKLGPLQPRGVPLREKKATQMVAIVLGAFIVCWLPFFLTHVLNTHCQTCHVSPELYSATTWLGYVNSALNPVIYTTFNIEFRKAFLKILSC
Text: D3 DARs represent a very important target for the treatment of several neuropsychiatric disorders. Indeed, one of the most promising therapeutic applications for the D3 DAR is in the area of addiction and related disorders. […] These findings have been observed with a number of addictive substances including cocaine, amphetamine, nicotine, and alcohol. […] Antagonism of the D3 DAR may also be therapeutic in the treatment of schizophrenia or psychosis. […] Since the D3 DAR is expressed in areas of the CNS associated with the control of mood and emotion, it has been hypothesized that selective antagonism of the D3 DAR may be effective in treating psychosis without inducing the motor side effects typically seen with D2 DAR antagonists.
This part of the project aims to discover novel agonist.
NIH Chemical Genomics Center [NCGC]
NIH Molecular Libraries Probe Centers Network [MLPCN]
Assay Submitter (PI): David Sibley, NINDS
Freshly passaged cells are plated in 1536 well white, solid bottom plates at a density of 1500 cells/well in 3microl of complete media. After an overnight incubation at 37 degrees C in 5% CO2, cells are loaded with 23nl of test compound from the compound library (as well as dopamine controls) using a 1536 pintool and incubated at 37 degrees C for 90 minutes. Two microliters of DiscoveRx reagent is then added to all cells, and they are incubated for an additional 30 - 60 minutes at room temperature. Following incubation, luminescence is measured on a ViewLux CCD-based luminometer reader using a 20 sec exposure time.
`CCCC(=O)N1CCN(c2nc3c(OC)ccc(C)c3s2)CC1` showed a max activation of 3.21%. `Cc1ccc(CSc2oc(-c3cccs3)nc2S(=O)(=O)c2ccc(C)cc2)cc1` was tested, and the max activation was 6.03%. `COc1ccc(N2CCN(S(=O)(=O)c3ccc(-c4coc(C)n4)cc3)CC2)cc1` showed a max activation of 1.53%. With `CCC(=O)Nc1ccc2c(c1)nc(CCN1CCN(c3ccccn3)CC1)n2C` the max activation was 38.1% (active). `CC(=O)N1CCN(c2ccccc2NC(=S)NC(=O)c2cc3ccccc3o2)CC1` was tested, and the max activation was -3.88%. Compound `CCCc1c2oc(C(=O)O)cc(=O)c2cc2c(=O)cc(C(=O)O)n(CC)c12` has a max activation of -9.91%. For `CCOc1ccccc1NC(=O)Cc1cccs1`, the max activation was 49.3% (active). With `COC(=O)C1[C@H]2SC(C)(C)C(C(=O)OC)N2C(=O)N1Cc1nc2ccccc2s1` (stereo not given in full) the max activation was 37.5% (active). With `Cc1ccccc1CN1CCC(CNC(=O)c2cc3ccc4cccnc4c3[nH]2)CC1` the max activation was -21.1%. With `CCCCOc1ccc(-c2ncc(C(=O)OCC)c(N)n2)cc1` the max activation was 85% (active). Work on `CC(C(=O)O)c1ccc(C2CCCCC2)c2ccccc12` (stereo not given) yielded a max activation of 4%. With `COc1ccc(CCNC(=O)COc2cc(C)cc3oc(=O)c(C)c(C)c23)cc1OC` the max activation was 42.4% (active). In the case of `COc1ccc(-c2csc(-c3c(N)c(C(=O)c4ccc(OC)c(OC)c4)n4ccccc34)n2)cc1`, the max activation is reported as 4.7%. Compound `COc1ccc(C)cc1NC(=O)C(=O)NCCc1sc(-c2cccc(C)c2)nc1C` has a max activation of 3.11%. For `COc1cc(C#Cc2ccc3cc(CCCO)oc(=O)c3c2)cc(OC)c1`, the max activation was 41.1% (active). For `N#C/C(=C\c1cccc(F)c1)c1nc(-c2cc3c(ccc4ccccc43)oc2=O)cs1`, the max activation was 4.13%. `CCNS(=O)(=O)c1cc(-c2nnc(Nc3cccc(C(F)(F)F)c3)c3ccccc23)ccc1C` was tested, and the max activation was 13.3%. With `CCC(=O)N1c2ccccc2CC1C(=O)N1CCN(c2ccccc2)CC1` (stereo not given) the max activation was 0.179%. `CCN1CCN(C(=O)N[C@@H](C(=O)N[C@@H]2C(=O)N3[C@@H]2SC(C)(C)[C@H]3C(=O)O)c2ccccc2)C(=O)C1=O` was tested, and the max activation was -1.19%. In the case of `CC(O)COc1ccccc1` (stereo not given), the max activation is reported as 8.58%. `Cc1ccc(CNC(=O)CCC(=O)N2Cc3ccccc3Oc3ncccc32)cc1` showed a max activation of -12%. For `CCS(=O)(=O)N1CCC(N2CCN(c3ccccc3)CC2)CC1`, the max activation was 64.6% (active). `NS(=O)(=O)c1ccc(NC(=O)/C=C/c2ccccc2Cl)cc1` gave a max activation of 2.71%. Compound `Cc1ccc(N2C(=O)C(NC(=O)c3c(F)cccc3F)(C(F)(F)F)C3=C2CC(C)(C)CC3=O)cc1` (stereo not given) has a max activation of -17.5%. In the case of `Cc1ccc(-c2nc(COC(=O)c3c(C)noc3C)cs2)cc1`, the max activation is reported as 32.5% (active). In the case of `O=P(O)(O)OC[C@H](O)CO`, the max activation is reported as -12.8%. With `COC(=O)c1sccc1S(=O)(=O)N(CC(=O)Nc1ccc(C)c(F)c1)c1ccc(C)c(C)c1` the max activation was -2.21%. With `CCCCn1nc(C(=O)OCC(=O)Nc2sccc2C(N)=O)c2ccccc2c1=O` the max activation was 39.2% (active). `COc1ccccc1N1CCN(c2ncnc3onc(-c4cccc(Cl)c4)c23)CC1` gave a max activation of 7.08%. Work on `Cc1cccc(N2CCN(C(=O)c3ccc4c(c3)CCN4S(=O)(=O)c3ccccc3)CC2)c1C` yielded a max activation of -0.325%. Work on `CN[C@@H]1[C@@H](O)[C@@H](O[C@@H]2[C@H](O)[C@H](O[C@H]3OC(CN)=CC[C@H]3N)[C@@H](N)C[C@H]2N)OCC1(C)O` (stereo not given in full) yielded a max activation of -3.05%. Compound `COc1ccccc1NC(=O)c1sc2nc(C)c(C(=O)Nc3ccc(Cl)cc3)c(-c3ccc(Br)cc3)c2c1N` has a max activation of -10.3%. For `COc1ccccc1N1CCN(c2ncnc3onc(-c4ccc(F)cc4)c23)CC1`, the max activation was -8.86%. Work on `Cc1ccc(-c2ncc(Cl)cc2-c2ccc(S(C)(=O)=O)cc2)cn1` yielded a max activation of 3.29%. Work on `COc1ccccc1CNS(=O)(=O)c1cc(Br)cc2c1N(C(C)=O)C(C)C2` (stereo not given) yielded a max activation of -15.9%. In the case of `Cc1ccccc1CSc1nc2c([nH]c3ccccc32)c(=O)n1C`, the max activation is reported as -3.75%. `CCC(=O)N1CCc2cc(Br)cc(S(=O)(=O)NCc3ccc(Cl)cc3)c21` showed a max activation of -15.3%. With `O=C(COc1ccc(Cl)cc1Cl)NCCCNC(=O)c1cnccn1` the max activation was 5.48%. In the case of `COc1ccc(S(=O)(=O)NCc2cccn2Cc2cccc(C)c2)cc1Cl`, the max activation is reported as -14.5%. Work on `Cc1ccsc1C1C(C#N)=C(N)OC2=C1C(=O)CC(C)C2` (stereo not given) yielded a max activation of 1.57%. `COc1ccc(N2CCN(C(=O)CCSCc3ccccc3F)CC2)cc1` showed a max activation of 1.03%. `Cc1ccc2[nH]c3c(=O)n(CC(=O)NC(C)C)ncc3c2c1` gave a max activation of 2.56%. With `COC(=O)c1ccccc1NC(=O)c1cnn(-c2ccc(F)cc2)c1-n1cccc1` the max activation was -7.92%. `CCCn1c(NCc2ccc(N(CC)CC)cc2)nc2ccccc21` gave a max activation of -7.25%. With `Cc1cc(C)c(-c2n[nH]c3c2C(c2ccccc2F)N(CCO)C3=O)c(O)c1` (stereo not given) the max activation was -0.594%.
